USP1-UAF1 inh = Inhibitors of USP1/UAF1: Primary Screen | 390,000 tested, 0.23% active | Ubiquitin carboxyl-terminal hydrolase 1 (Homo sapiens), O94782 | AID 743255, 2014 | recombinant USP1/UAF1, Ub-Rhodamine cleavage fluorescence | Potency, µM (highest dose often 57.1 µM), without a hit: at the highest dose activity change, negative = inhibition, most hits filed as inhibitors; note: % is set by controls: 0 for no effect and ±100 for the full control effect; nearly all actives have a fitted effect of over 60% in size
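High-throughput fluorogenic screen: 1nM USP1/UAF1 complex, Ub-Rho substrate 150nM final, 50mM HEPES pH 7.8 with 0.5mM EDTA, 0.1 mg/ml BSA, 1mM TCEP and 0.01% Tween-20.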
EPAC2 antag = qHTS for Antagonist of cAMP-regulated guanine nucleotide exchange factor 2 (EPAC2): primary screen; Rap guanine nucleotide exchange factor 4 (Homo sapiens), Q8WZA2; EPAC2 GEF exchange of Rap1B-BODIPY-GDP, fluorescence; Potency, µM (series often up to 114 µM), inactives show at the highest dose activity, negative = inhibition, actives largely listed as inhibitors; 360,000 tested, 0.18% active; note: % is set by controls: 0 for no effect and ±100 for the full control effect; nearly all actives have a fitted effect of over 45% in size
Target sequence (Q8WZA2 whole entry, looked up): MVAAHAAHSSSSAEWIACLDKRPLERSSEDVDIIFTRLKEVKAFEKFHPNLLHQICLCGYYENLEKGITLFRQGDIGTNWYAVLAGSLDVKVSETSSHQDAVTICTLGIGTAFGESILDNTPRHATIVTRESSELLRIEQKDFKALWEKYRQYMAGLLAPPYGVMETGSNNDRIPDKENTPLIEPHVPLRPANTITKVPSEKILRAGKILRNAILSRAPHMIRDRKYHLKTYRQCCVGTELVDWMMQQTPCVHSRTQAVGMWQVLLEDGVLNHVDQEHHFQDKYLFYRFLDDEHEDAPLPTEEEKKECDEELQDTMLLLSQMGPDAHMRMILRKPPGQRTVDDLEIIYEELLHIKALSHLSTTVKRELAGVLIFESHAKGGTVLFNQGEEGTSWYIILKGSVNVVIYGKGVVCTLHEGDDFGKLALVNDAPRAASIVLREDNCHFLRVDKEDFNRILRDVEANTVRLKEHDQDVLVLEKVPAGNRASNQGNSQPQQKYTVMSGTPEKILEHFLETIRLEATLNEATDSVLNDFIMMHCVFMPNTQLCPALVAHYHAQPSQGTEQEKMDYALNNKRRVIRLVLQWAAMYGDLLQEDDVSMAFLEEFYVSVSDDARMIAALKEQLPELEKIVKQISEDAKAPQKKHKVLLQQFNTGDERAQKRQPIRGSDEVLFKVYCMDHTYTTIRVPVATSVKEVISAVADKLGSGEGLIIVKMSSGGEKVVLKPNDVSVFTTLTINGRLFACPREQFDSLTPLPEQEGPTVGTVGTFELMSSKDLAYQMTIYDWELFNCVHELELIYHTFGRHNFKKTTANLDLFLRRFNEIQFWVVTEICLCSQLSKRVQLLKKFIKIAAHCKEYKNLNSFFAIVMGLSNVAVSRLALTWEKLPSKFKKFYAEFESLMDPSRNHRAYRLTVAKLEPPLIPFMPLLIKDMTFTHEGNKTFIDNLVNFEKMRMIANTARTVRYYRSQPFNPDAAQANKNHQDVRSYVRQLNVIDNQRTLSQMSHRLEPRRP
EPAC1 ag = qHTS for Agonist of cAMP-regulated guanine nucleotide exchange factor 3 (EPAC1): primary screen; Rap guanine nucleotide exchange factor 3 (Homo sapiens), O95398; 360,000 tested, 0.073% active; EPAC1 agonist qHTS, biochemical assay; response scale: 100% = response to 6.5 mM cAMP; Potency, µM (doses to about 154 µM), for inactives: at the highest dose activation, usual class: activators; AID 720707, 2013; note: nearly all actives have a fitted effect of over 60% in size
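Normalized to 6.5 mM cAMP, activity reflects EPAC1-catalysed release of BODIPY-GDP from Rap1B, followed kinetically over 30 min at 480 nm excitation, 540 nm emission. Reaction contained 100 nM EPAC1, 250 nM Rap1B-BODIPY-GDP, 50 uM GDP.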
EPAC1 antag = qHTS for Antagonist of cAMP-regulated guanine nucleotide exchange factor 3 (EPAC1): primary screen | 360,000 tested, 0.14% active | AID 720709, 2013 | Potency, µM (highest dose often 115 µM), without a hit: top-dose activity change, negative = inhibition, actives largely listed as inhibitors | EPAC1 GEF assay, Rap1b-BODIPY-GDP exchange fluorescence;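 note: plate controls were vehicle for no effect and positive control for full effect; nearly all actives have a fitted effect of over 50% in size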
EPAC2 ag = qHTS for Agonist of cAMP-regulated guanine nucleotide exchange factor 4 (EPAC2): primary screen. Rap guanine nucleotide exchange factor 4 (Homo sapiens), Q8WZA2. EPAC2 activation, biochemical qHTS; response scale: 100% = 6.5 mM cAMP response. Potency, µM (doses to about 154 µM), without a hit: at the highest dose activation, usual class: activators. 360,000 tested, 0.079% active; note: nearly all actives have a fitted effect of over 50% in size
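Compounds were added across a concentration range to EPAC2 (100 nM), RAP1B-BODIPY-GDP (250 nM) and GDP (50 uM). After 5 min at room temperature, fluorescence was recorded at 5-min intervals for 30 min.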
* = called active by the depositor; i = inactive; u = inconclusive; x = no result shown. Rows were chosen to be rich in hits. Some 0.49% of all compounds tested hit in one or more screens of this group. Calls come from the whole dose curve; as a rule, active = well fitted curve in the direction sought with a large enough effect; inconclusive = small, poorly fitted or top-dose-only effect, or another doubt; inactive = no such curve, though single readings can be large; an effect the other way counts as inactive or inconclusive. Potency is the fitted concentration of half-maximal effect.

SMILES | USP1-UAF1 inh | EPAC2 antag | EPAC1 ag | EPAC1 antag | EPAC2 ag
C[n+]1c(-c2ccccc2)cc2c(=Cc3ccccc3)c3ccccc3n21 | 4µM* | 2% | 8% | 0% | 14%
CC(=O)C(C(C)=O)C1(O)C(=O)c2ccccc2C1=O | 7.9µM* | -10% | 2% | -4% | 8%
COc1ccc(NC(=O)NC(C)(C(F)(F)F)C(F)(F)F)cc1 | -20% | 3% | -9% | -8% | -2%
COc1ccc(N2CCN(C(=O)CSc3c4c(nc5ccc(Cl)cc35)CCCC4)CC2)cc1 | -23% | x | x | x | x
Cc1ccc(NC(=O)Cn2c(=O)n(-c3ccc(Cl)c(Cl)c3)c(=O)c3c(C)c(C)sc32)c(C)c1 | 6% | x | x | x | x
CC(=O)Nc1nonc1-c1nnc(SCC(=O)N(C)c2ccccc2)n1C | 9% | x | x | x | x
O=C1C=CC(=O)c2c(O)c(CO)c(CO)c(O)c21 | 14µM* | -1% | 17% | u | 9%
CCc1cccc(C)c1NC(=O)c1ccc2c(c1)CCN2S(=O)(=O)c1ccc(Cl)cc1 | -18% | x | x | x | x
O=C(OCCN1C(=O)c2cccc3c(N4CCOCC4)ccc(c23)C1=O)c1cccc(Cl)c1 | u | 170% | 25µM* | 65% | -44%
O=C(O)C(Cc1ccccc1)N1C(=O)/C(=C/C=C/c2ccco2)SC1=S (stereo not given) | u | -27% | 14% | 89µM* | 0%
Cc1ccc(C)c(NC(=O)CSc2nc3nc(-c4cccs4)cc(C(F)(F)F)c3c(=O)[nH]2)c1 | u | -5% | 1% | -22% | -6%
CCc1ccccc1NC(=O)c1ccc(CN2C(=O)CCn3nc(C)cc32)cc1 | 2% | x | x | x | x
CC[C@H]1C(c2ccc(F)cc2)=NN(c2ccccc2)[C@@H]1CO | -27% | 50µM* | -14% | -14% | 3%
O=C(COc1ccccc1F)Nc1ccccc1OCc1cc(=O)n2ccccc2n1 | -25% | x | x | x | x
CCOC(=O)c1c(C)oc2nc(C)nc(NCc3cccc(Cl)c3)c12 | 2% | x | x | x | x
COc1ccc(Cl)cc1S(=O)(=O)N1CCN=C1C | -7% | -14% | -14% | 3% | -7%
CCc1noc(C)c1C(=O)N1CCCSC1=Nc1ccccc1Cl | -10% | 50µM* | 5% | -13% | 16%
COc1ccc(NC(=O)c2ccc(-c3nc(CSc4ccc(C)cc4)c(C)o3)cc2)cc1Cl | -20% | x | x | x | x
O=C1Cc2ccccc2C(=O)N1CCc1ccccc1 | 5.6µM* | 3% | -9% | u | 6%
CCN(CC)c1ccc(C=C2C(=O)OC(c3ccccc3)OC2=O)cc1 (stereo not given) | -9% | 10% | 0% | -3% | 0%
CCN(CC)C(=O)Cn1c(=O)n(CCc2ccccc2)c(=O)c2ccccc21 | -24% | x | x | x | x
CCCN1C(=O)S/C(=C/c2ccc(N3CCOCC3)o2)C1=O | 28µM* | 22% | 79µM* | 42% | 112µM*
CN(Cc1ccc(F)cc1)C(=O)c1cccc(NS(=O)(=O)c2ccccc2)c1 | -10% | -11% | 4% | -30% | -2%
COc1ccc(OC)c(NC(=O)c2nc(S(=O)(=O)Cc3ccc(F)cc3)ncc2Cl)c1 | -21% | x | x | x | x
CCOC(=O)CSc1nc2ccc(NC(=O)COc3ccccc3)cc2s1 | -27% | x | x | x | x
SMILES | USP1-UAF1 inh | EPAC2 antag | EPAC1 ag | EPAC1 antag | EPAC2 ag
O=C(Nc1c2c(nn1-c1ccc(Cl)cc1)CS(=O)(=O)C2)c1ccc(Br)cc1 | -14% | x | x | x | x
CCCN(CCC)CCCNC(=O)c1sc2nc3n(c(=O)c2c1C)CCC3 | -5% | x | x | x | x
Cc1cccc(NC2=C/C(=N/S(=O)(=O)c3cccs3)c3ccccc3C2=O)c1 | u | -11% | 11% | 0% | 6%
CCOc1cc(/C=N/NC(=O)c2ccc(CN3CCOCC3)cc2)ccc1OC | u | -22% | 2% | -23% | 6%
Cc1cc(=O)n2[nH]c(C)c(-c3ccccc3)c2n1 | -18% | 6% | -2% | 3% | 2%
CCOC(=O)Nc1sc(C)nc1-c1ccccc1 | -4% | -6% | 5% | -1% | 7%
Cc1[nH]n(-c2ncc(-c3ccccc3)s2)c(=O)c1C(c1ccc(Br)cc1)C(C#N)C#N (stereo not given) | -24% | -18% | 10% | 16µM* | 3%
O=C(/C=C/c1ccc(N2CCC(c3ccccc3)=N2)cc1)c1ccccc1 | 174% | 10% | -20% | 44% | -30%
O=C1c2ccccc2C(c2nnnn2Cc2ccccc2)N1CCc1c[nH]c2ccccc12 (stereo not given) | x | 75µM* | 8% | -15% | 10%
COc1ccc(-n2nnnc2SCC(=O)c2ccc(O)c(O)c2)cc1 | -10% | -2% | 1% | 45µM* | 10%
COc1ccc(N(CC(=O)Nc2cc(OC)cc(OC)c2)S(=O)(=O)c2c(C)noc2C)cc1 | -13% | x | x | x | x
CCOC(=O)c1sc(N2C(=O)C(O)=C(C(=O)c3ccco3)C2c2cccc([N+](=O)[O-])c2)nc1C (stereo not given) | -24% | 9% | -9% | 22µM* | -14%
Cn1ccnc1C(O)c1ccccc1 (stereo not given) | -1% | 10% | 7% | -5% | 13%
CC1=C(C(=O)NCCc2ccc(Cl)cc2)C2(CCCCC2)OC1=O | 4% | x | x | x | x
CCCn1c(O)c(N=Nc2ccc3ccccc3n2)c2ccccc21 | -17% | 68% | -5% | 1% | 89µM*
Cc1ccc2nc(SCC(=O)c3c(N)n(C4CC4)c(=O)[nH]c3=O)[nH]c2c1 | -25% | 71µM* | -9% | -9% | 27%
COc1ccc(S(=O)(=O)Nc2ccc(OCC(=O)O)cc2)c2ccccc12 | -9% | 89µM* | 8% | -15% | 7%
Cc1cccc(NC(=O)CSCC(=O)N(C)CCOc2ccc(Cl)cc2)c1 | -13% | -7% | 50µM* | -12% | 9%
COc1cc(OC)cc(N2C(=O)N(Cc3ccc(C(C)(C)C)cc3)c3ccccc3S2(=O)=O)c1 | -19% | x | x | x | x
Cc1ccccc1C1=C/C(=C(\SS/C(C(=O)c2ccc(OCC(=O)O)c(Cl)c2Cl)=C2\C=C(c3ccccc3C)SS2)C(=O)c2ccc(OCC(=O)O)c(Cl)c2Cl)SS1 | 32µM* | 71µM* | 0% | 50µM* | -1%
O=c1c(O)c(-c2ccccc2)oc2cc(O)cc(O)c12 | -29% | -12% | -21% | -19% | 8%
Oc1ccccc1-c1nc(NCc2ccccc2)c2ccccc2n1 | 0% | 89µM* | -30% | u | 0%
O=c1ccc2c(-c3ccccc3)c3ccc(O)cc3oc-2c1 | 3.5µM* | i | u | 148% | 14%
